From PubChem
IP6K1 inhibitor = inhibitors of human IP6K1; IP6K1 kinase, ADP-Glo luminescence, 2 h; active compounds read low; activity change, % (series mostly up to about 58 µM); actives 0.81% (n = 140,000); AID 1645851; in the data active = activity change below about -25%; also: % is scaled to controls: 0 for no effect and ±100 for the full control effect
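ADP-Glo luminescence measures ADP made by human IP6K1 during a 2 h RT reaction with ATP/IP6 (mix at 1.3 mM/130 uM); top library doses 57.5 and 19.1 uM final.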
HEK293 viab = cell viability loss counter-screen; HEK-293-SNCA-luc viability, GF-AFC fluorescence, 24 h; Potency, µM (top dose mostly 57.1 µM), for the others: at the highest dose activity change, negative = cytotoxicity, actives largely listed as cytotoxic; actives 0.12% (n = 150,000); AID 1671193;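 also: potency is read from the fitted curve at half-maximal effect; 0% = DMSO-treated cells and -100% = medium-only wells without cells; nearly all actives have a fitted effect of over 30% in size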
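Cytotoxicity counterscreen: after 24 h compound treatment of genome-edited SNCA-luciferase HEK-293 cells, live-cell protease substrate GF-AFC read by fluorescence after 30 min; activity scaled between DMSO (0%) and medium-only (-100%), curves Hill-fitted.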
KDM5B inhibitor = KDM5B demethylase inhibition; Q9UGL1; KDM5B demethylase, FDH-coupled NADH fluorescence (FDH is formaldehyde dehydrogenase); Potency, µM (highest dose often 57.7 µM), most hits filed as inhibitors; actives 2.6% (n = 220,000); AID 1347165; also: potency is read from the fitted curve at half-maximal effect; 0% is about no effect; nearly all actives have a fitted effect of over 70% in size
Target sequence (Q9UGL1 whole entry, looked up): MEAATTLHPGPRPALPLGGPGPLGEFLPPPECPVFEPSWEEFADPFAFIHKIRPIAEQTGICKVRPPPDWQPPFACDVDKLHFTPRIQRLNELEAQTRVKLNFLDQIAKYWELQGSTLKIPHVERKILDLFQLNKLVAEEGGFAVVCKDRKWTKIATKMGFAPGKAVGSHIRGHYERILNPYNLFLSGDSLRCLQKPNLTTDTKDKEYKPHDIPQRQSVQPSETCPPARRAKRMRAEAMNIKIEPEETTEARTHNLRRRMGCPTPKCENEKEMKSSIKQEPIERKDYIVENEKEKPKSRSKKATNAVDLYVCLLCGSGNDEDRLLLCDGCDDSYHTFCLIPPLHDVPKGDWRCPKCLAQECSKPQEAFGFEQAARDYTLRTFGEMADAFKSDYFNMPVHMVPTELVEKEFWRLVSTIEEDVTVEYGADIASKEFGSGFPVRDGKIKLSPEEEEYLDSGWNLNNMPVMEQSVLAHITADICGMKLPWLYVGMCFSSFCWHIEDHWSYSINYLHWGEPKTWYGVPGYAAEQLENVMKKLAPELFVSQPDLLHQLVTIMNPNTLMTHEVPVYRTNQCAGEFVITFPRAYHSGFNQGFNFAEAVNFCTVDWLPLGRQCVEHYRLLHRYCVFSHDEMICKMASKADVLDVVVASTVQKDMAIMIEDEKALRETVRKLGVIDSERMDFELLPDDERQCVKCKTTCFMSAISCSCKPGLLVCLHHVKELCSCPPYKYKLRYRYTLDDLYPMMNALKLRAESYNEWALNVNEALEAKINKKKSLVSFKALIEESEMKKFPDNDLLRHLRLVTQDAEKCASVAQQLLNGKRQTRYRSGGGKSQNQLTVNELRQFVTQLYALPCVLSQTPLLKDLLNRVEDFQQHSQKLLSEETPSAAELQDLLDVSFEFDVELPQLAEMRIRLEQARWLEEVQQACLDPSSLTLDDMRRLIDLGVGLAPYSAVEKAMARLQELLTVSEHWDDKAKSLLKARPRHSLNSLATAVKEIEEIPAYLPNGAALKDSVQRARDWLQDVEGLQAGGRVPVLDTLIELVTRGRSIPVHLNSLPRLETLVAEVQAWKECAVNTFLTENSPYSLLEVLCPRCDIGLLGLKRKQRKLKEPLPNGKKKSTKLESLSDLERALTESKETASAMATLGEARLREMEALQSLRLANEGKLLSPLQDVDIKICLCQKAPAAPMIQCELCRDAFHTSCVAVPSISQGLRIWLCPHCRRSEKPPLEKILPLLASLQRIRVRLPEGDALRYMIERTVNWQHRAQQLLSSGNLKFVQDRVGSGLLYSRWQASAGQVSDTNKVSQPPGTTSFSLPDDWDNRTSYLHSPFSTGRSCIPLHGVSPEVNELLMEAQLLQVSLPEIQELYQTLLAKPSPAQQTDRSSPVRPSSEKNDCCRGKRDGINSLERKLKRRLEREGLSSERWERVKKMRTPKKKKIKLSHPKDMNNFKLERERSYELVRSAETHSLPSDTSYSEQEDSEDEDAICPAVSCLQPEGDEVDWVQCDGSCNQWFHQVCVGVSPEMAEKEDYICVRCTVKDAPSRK
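Here, H3K4me3 peptide (12.5 µM in substrate mix) is demethylated by KDM5BΔAP, 200 nM final, after 10 min compound exposure. Formaldehyde product is coupled through FDH (0.25 U/mL in mix) to NADH fluorescence; 30-min ΔRFU feeds dose-response curves.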
SNCA expr inhib = inhibitors of alpha-synuclein (SNCA) gene expression. HEK-293 SNCA-luciferase knock-in, luminescence, 24 h. Potency, µM (highest dose often 57.2 µM), without a hit: top-dose activity change, negative = inhibition, hits mostly inhibitors. actives 0.17% (n = 140,000);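 also: potency is read from the fitted curve at half-maximal effect; plate controls were DMSO cells for no effect and cell-free wells for full effect; nearly all actives have a fitted effect of over 45% in size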
Starred values were filed as active, the others as inactive; i = inactive; ? = inconclusive; / = not tested or not shown; [ ] = dose if it differs, or a comment. Hits are enriched below; roughly 2.8% of the tested compounds scored in any of these assays. Unless noted, calls follow the shape of the dose curve; as a rule, active = well fitted curve in the direction sought with a large enough effect; inconclusive = small, poorly fitted or top-dose-only effect, or another doubt; inactive = no such curve, though single readings can be large; an effect the other way counts as inactive or inconclusive.

SMILES	IP6K1 inhibitor	HEK293 viab	KDM5B inhibitor	SNCA expr inhib
Cc1cccc2[nH]c(C3CCN(C(=O)C4CC5(CCNCC5)CN4)CC3)nc12 (configuration not stated)	10	3%	i	-5%
O=C(NCCCc1ccccc1)c1cc(-c2ccsc2)c2nncn2n1	22	-1%	/	-4%
Cn1ccc2c(C(=O)NCC3CCC(=O)N3)nc(-c3ccccc3)cc21 (configuration not stated)	10	3%[87.6 µM]	i	?
COc1cc(-c2nc3cnccn3c2Nc2ccc(C(C)C)cc2)ccc1O	-10	?	?	17%
O=C(NCc1ccccc1F)c1nc2sccn2c1-c1cccc(C(F)(F)F)c1	13	-19%	/	67%
CC1(C)C(=O)N(Cc2ccccc2)[C@H]2CN(c3ccnc(N4CCOCC4)c3)C[C@@H]2[S+]1(=O)[O-]	8	-23%	i	-14%
O=C1NCCCCCN(C(=O)c2cccs2)[C@@H]2C[C@@H](C(=O)N3CCc4ccccc4C3)C[C@H]12	-1	-15%	?	-14%
O=C(NC1CCN(c2nc3ncccc3o2)CC1)c1ccccc1	-3	-15%[87.6 µM]	35µM*	5%[87.6 µM]
Cn1cc(CN2C[C@@H]3C[C@H](C2)c2ccc(NC(=O)COc4ccccc4)c(=O)n2C3)c2ccccc21	-10	-14%	28µM*	?
Fc1cc(Nc2ncc(-c3ccccc3)c3c2OCC3)cc(N2CCOCC2)c1	-10	-6%[87.6 µM]	13µM*	-4%[87.6 µM]
CCCCCn1nc(C(=O)Nc2cc(F)ccc2C)c2ccccc2c1=O	/	/	i	/
CC(C)(C)c1cnc(CSc2cnc(NC(=O)C3CCNCC3)s2)o1	/	?	/	1.5µM*
Cc1nc(C)n(CCCNc2nccc(-c3ccccn3)n2)n1	0	4%	22µM*	-24%
O=C(Nc1ccccc1)c1ccc2c(c1)OCCN(c1ccccc1)C2	1	-26%[87.6 µM]	28µM*	77%[87.6 µM]
Cc1cccc(N2CCN(C(=O)C3CCN(C(=O)C4CC4)CC3)CC2)n1	12	0%	22µM*	7%
COCCn1ccc2c(C3=CCOCC3)nc(-c3cccc(O)c3)cc21	0	-12%[87.6 µM]	40µM*	6%[87.6 µM]
CCc1[nH]ncc1C(=O)N[C@H]1CC[C@H](Nc2nccc(-c3ccccn3)n2)C1	-5	-11%	13µM*	-9%
CN(Cc1cccnc1)C(=O)CCC[C@H]1NC[C@@H]2C[C@H]1CN(Cc1ccccc1)C2	-1	0%	?	-13%
COCCNc1ncc(-c2ccc([S+](C)(=O)[O-])cc2)c2c1OCC2	2	5%[87.6 µM]	32µM*	3%[87.6 µM]
COc1ccc(C)cc1NC(=O)c1nn(C)c(=O)c2ccccc12	/	/	i	/
O=C(NCCc1ccccc1)N1CC(Oc2ccccc2-c2nc(-c3ccccc3)no2)C1	17	-25%	25µM*	-2%
Cc1ccc2c(c1)C(c1ccccc1)N(C(=O)c1ccccc1F)CC(=O)N2 (configuration not stated)	-14	-3%	?	-17%
COCCn1c(C)nnc1-c1cc(-c2cccc(OC)c2)ccn1	-2	12%[87.6 µM]	35µM*	27%[87.6 µM]
COc1ccccc1C(=O)NC1CCN(c2cc(-c3cccs3)[nH]n2)C1 (configuration not stated)	5	?	16µM*	-24%
COc1ccc(OCC2(C)COc3ccc(C(=O)NC4CCC(O)CC4)cc3N2)cc1 (configuration not stated)	-15	?	32µM*	?
SMILES	IP6K1 inhibitor	HEK293 viab	KDM5B inhibitor	SNCA expr inhib
O=C(Nc1ccc(Cl)cc1)c1cc(S(=O)(=O)NC2CCCCCC2)ccc1F	34	?	i	?
O=C(NCc1cccnc1)c1ccc2c(c1)n(Cc1ccccc1)c(=O)c1ccnn12	35	-18%	28µM*	21%
Cc1ccn2c(C(=O)N3CCCn4nc(C(O)CO)cc4C3)nnc2n1 (configuration not stated)	24	-4%	32µM*	9%
O=C(NCc1ccccc1Cl)C1CCc2nnc(CN[S+](=O)([O-])c3ccccc3Cl)n21 (configuration not stated)	-4	-9%	/	-14%
COc1ccc(NC(=O)c2cc3c(N4CCSCC4)nc(C)cn3n2)c(OC)c1	2	8%	?	7%
O=C(CSc1ccc2c(c1)OCCCO2)Nc1ccc2c(c1)OCO2	/	/	i	/
O=C(Cc1ccccc1)Nc1sc2c(c1C(=O)Nc1ccccc1Cl)CCCCC2	-2	3%	i	-23%
O=C(c1cc(C2CC2)nc2onc(C3CCNCC3)c12)N1CCC(F)CC1	-3	7%	i	-11%
COc1ccc(-c2nnc([C@H]3CCN(Cc4ncc[nH]4)C3)o2)cc1	14	-7%[87.6 µM]	35µM*	6%[87.6 µM]
CNC(=O)NCc1cccc(OC)c1	/	/	i	/
CC(NC(=O)c1n[nH]c2ccccc12)C(=O)N1CCN(c2ccccn2)CC1 (configuration not stated)	2	5%	22µM*	2%
Cn1ccc2c(C(=O)NCc3cccnc3)nc(-c3ccccc3)cc21	-3	1%[87.6 µM]	32µM*	0%[87.6 µM]
CC(NC(=O)Cn1nc(C(=O)O)c2ccccc2c1=O)c1ccc(Cl)cc1Cl (configuration not stated)	/	/	i	/
COc1ccc(-c2nc(CN3CCCC3c3ccc(OC)cc3)co2)cc1 (configuration not stated)	/	/	i	/
COc1cccc(-c2nc(-c3nnn4c3COC(c3ccccc3Cl)C4)no2)c1OC (configuration not stated)	11	-7%	14µM*	4%
COc1ccc(-c2nccn3cc(C(=O)NCCc4cccnc4)nc23)cc1	13	-19%	28µM*	-18%
O=C(Cc1cccs1)N1CCC2(CC1)N=C(c1ccc(Cl)cc1)NO2	-6	-22%	25µM*	?
O=C(NC1CCC1)c1ccc2c(c1)C1(CCN(CC3CC3)C1)CN2Cc1ccccc1 (configuration not stated)	-6	-22%[87.6 µM]	40µM*	-12%[87.6 µM]
O=C1Nc2ccc(-c3ccccc3F)cc2C(=O)N2CCN(C(=O)c3ccco3)C[C@@H]12	-1	0%[87.6 µM]	35µM*	-8%[87.6 µM]
COCCCNC(=O)Nc1c(NC2CCCC2)c2ccccc2oc1=O	/	/	i	/
Cc1noc(-c2ccc3c(c2)OCO3)c1C(=O)NCc1cccc(Cl)c1	1	8%	32µM*	5%
CC(C(=O)NCC1CCCCC1)n1cnc2c1c(=O)n(C)c(=O)n2C (configuration not stated)	/	/	i	/
CC(=O)OCC12COC(c3ccc(OC(C)=O)cc3)C(C(C)=CC1C)C2C (configuration not stated)	/	/	i	/
